Experimental data taken from PubChem BioAssay (NCI).
The panel holds about 83,000 compounds, 20% with a hit somewhere; the sample as a whole holds those more often.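 Activity criterion: percent growth below 10, measured after cells in 96-well plates were exposed to a single compound concentration for 48 hours.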 Calls of active or inactive are those of the source.

Key:
Experiment in all cases: NCI-60 one-dose screen, 48 h (100 = growth as untreated, 0 = no growth, -100 = all killed)
Details in all cases: 10 µM unless noted
[1] = system: SR leukemia
[2] = system: RPMI-8226 leukemia
[3] = system: OVCAR-8 ovarian
[4] = system: OVCAR-5 ovarian
[5] = system: OVCAR-4 ovarian
[6] = system: SK-OV-3 ovarian
[7] = system: IGROV1 ovarian
[8] = system: OVCAR-3 ovarian
[9] = system: HS 578T breast
[10] = system: NCI/ADR-RES ovarian

Measured: growth

C#C[C@]1(O)CC[C@H]2[C@@H]3CC=C4c5sc(-c6ccc7c(c6)OCO7)nc5CC[C@]4(C)[C@H]3CC[C@@]21C
inactive: [1] 16.9% | [3] 30.2% | [4] 36.3% | [5] 34.9% | [6] 52.3% | [7] 34.8% | [10] 39.2%
active: [2] -15.3% | [8] -13.2% | [9] -9.35%

COc1ccc(C(=O)c2c(N)c(C#N)cn2-c2ccccc2OC)cc1
inactive: [1] 16.1% | [2] 35.9% | [3] 55.9% | [4] 76.7% | [5] 63.3% | [6] 45.6% | [7] 33.1% | [8] 14.6% | [9] 13% | [10] 13.5%

CC(=O)c1nnn(-c2c(C(=O)n3nc(C)cc3C)sc(=S)n2-c2ccccc2)c1C
inactive: [1] 109% | [2] 101% | [3] 103% | [4] 120% | [5] 100% | [6] 108% | [7] 95.6% | [8] 115% | [9] 113% | [10] 111%

N/C(=N\C(N)=N\c1nc2ccccc2s1)c1cccc(F)c1
inactive: [1] 48.4% [5 µM] | [2] 84.4% [5 µM] | [3] 98.9% [5 µM] | [4] 102% [5 µM] | [5] 133% [5 µM] | [6] 93.9% [5 µM] | [7] 68.4% [5 µM] | [8] 101% [5 µM] | [9] 93.7% [5 µM] | [10] 86.3% [5 µM]

COc1ccc(C2CC(c3cccc(Nc4nc(Cl)nc5cc(OC)c(OC)cc45)c3)=Nc3c(N)nc(N)nc3N2)cc1 (stereo not given)
active: [1] 3.81%
inactive: [2] 38.4% | [3] 70.1% | [4] 111% | [5] 96.6% | [6] 121% | [7] 92.5% | [8] 75.3% | [9] 94.4% | [10] 92.3%

O=C1C(c2ccccc2)=C(N2CCc3ccccc32)OC1(Cl)Cl
active: [2] 8.06% | [8] 3.88%
inactive: [1] 17.5% | [3] 74.3% | [4] 82% | [5] 59.9% | [6] 112% | [7] 43.5% | [9] 66.3% | [10] 86.7%

COc1cccc(/C=C(/C)c2ccc3cccc(OC)c3[o+]2)c1O
inactive: [1] 92.1% | [2] 93.1% | [3] 100% | [4] 104% | [5] 98% | [6] 107% | [7] 94.5% | [8] 114% | [9] 101% | [10] 107%

CCCCCCCn1cc2c(NCCc3ccccc3)ncnc2n1
inactive: [1] 85.4% | [2] 92.4% | [3] 99.9% | [4] 108% | [5] 101% | [6] 113% | [7] 97.5% | [8] 121% | [9] 88.5% | [10] 98.7%

COc1ccc2c(c1)c(CC(=O)[Se]CC(=O)O)c(C)n2C(=O)c1ccc(Cl)cc1
inactive: [1] 101% | [2] 98.4% | [3] 101% | [4] 104% | [5] 103% | [6] 116% | [7] 74.5% | [8] 113% | [9] 85.8% | [10] 103%

CS(=O)(=O)Nc1cc(-c2ccc3ncc(C#N)c(NCc4cccc(F)c4)c3c2)cnc1Cl
inactive: [4] 16.4% | [5] 11.3% | [10] 23.4%
active: [1] 2.9% | [2] -24.2% | [3] 7.95% | [6] -18.2% | [7] -42.5% | [8] 2.49% | [9] -24.8%

CCO/C=N/C1=C(C#N)C(c2ccc(Cl)cc2)c2sc3c(CC)cccc3c2O1 (stereo not given)
active: [2] 9.39% | [8] -20.5%
inactive: [1] 18% | [3] 28.5% | [4] 36.9% | [5] 76.5% | [6] 58.2% | [7] 23% | [9] 18.4% | [10] 14.9%

N#Cc1cn(Cc2ccc(Cl)cc2Cl)c(C(=O)c2ccc(Br)cc2)c1N
inactive: [1] 99.5% | [2] 111% | [3] 84.5% | [4] 92% | [5] 100% | [6] 90.4% | [7] 97.3% | [8] 105% | [9] 90% | [10] 88.8%

NC(N)=Nc1ccc(Oc2cccc(NC(N)=Nc3ccc(I)cc3F)c2)cn1
inactive: [2] 34.1% | [3] 77.6% | [4] 49% | [5] 66.6% | [6] 67.2% | [7] 39.7% | [8] 41.7% | [9] 53.3% | [10] 95.2%
active: [1] 7.24%
